3T3 cytotox – kills NIH 3T3 cells | NIH 3T3 viability, CellTiter-Glo ATP luminescence, 48-72 h | Potency, µM (top dose mostly 96.7 µM), usual class: inhibitors | actives 4.3% (n = 94,000); also: nearly all actives have a fitted effect of over 55% in size
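NIH 3T3 cells at 400 cells/well received 23 nL of compound by pintool and were incubated 48 or 72 h at 37 °C. Viability was read as ATP-coupled CellTiter-Glo luminescence.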
Luciferase inh – inhibitors of firefly (Photinus pyralis) luciferase. P08659. purified P. pyralis luciferase, luminescence, biochemical. Potency, µM (series often up to 115 µM), hits mostly inhibitors. actives 2.5% (n = 76,000); also: nearly all actives have a fitted effect of over 65% in size
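FLuc 10nM, D-luciferin 10uM, ATP 10uM, Mg acetate 10mM, Tris acetate pH 7.5, Tween/BSA; cpd qHTS; enzyme added last; CCD luminescence.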
HEK cytotox – HEK 293 cell cytotoxicity; HEK 293 viability, ATP luminescence (CellTiter-Glo), 48-72 h; Potency, µM (top dose mostly 115 µM), actives largely listed as inhibitors; actives 6.6% (n = 94,000); AID 1345083; also: nearly all actives have a fitted effect of over 60% in size
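HEK 293 cells at 250 cells/well were exposed to compounds by pintool transfer for 48 or 72 hr at 37 degree Celsius, 5% CO2. Viability was read as ATP-coupled luminescence with CellTiter-Glo after 10 min at room temperature.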
NPR1 antag – antagonists of human natriuretic peptide receptor Npr1; P16066; HEK293 hNpr1 GloSensor cGMP, ANP-stimulated luminescence; Potency, µM (doses to about 46.3 µM), actives largely listed as inhibitors; actives 1.6% (n = 76,000); calls by dose curve; also: nearly all actives have a fitted effect of over 60% in size
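HEK293 cells stably expressing human Npr1 and cGMP GloSensor pGS-40F, loaded 2 h with 2% GloSensor reagent, given compound 30 min at room temperature. Luminescence read before and 20 min after 0.1 nM hNppA.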
Npr1 antag conf – hNpr1 antagonism, confirmation assay; Potency, µM (titrated, usually from 57.6 µM), usual class: inhibitors; actives 76% (n = 1,400); HEK293 hNpr1 cGMP GloSensor luminescence, ANP-stimulated; AID 1347044; shares compounds with NPR1 antag; calls by dose curve; also: nearly all actives have a fitted effect of over 70% in size
Npr2 selectivity – selectivity test of Npr1 antagonists against human Npr2. shares compounds with NPR1 antag. AID 1347046. HEK293 hNpr2 GloSensor cGMP luminescence, CNP-stimulated. Potency, µM (doses to about 57.6 µM), usual class: inhibitors. actives 67% (n = 1,400); calls by dose curve; also: nearly all actives have a fitted effect of over 70% in size
FLuc counter – FLuc enzyme inhibition, Npr1 counter-screen; AID 1347047; actives 0.7% (n = 1,400); purified FLuc enzyme, luminescence, Km substrate; Potency, µM (titrated, usually from 57.6 µM), usual class: inhibitors; shares compounds with NPR1 antag; also: series mostly up to about 58 µM
GloSensor cGMP – counter-screen for Npr1 antagonists: GloSensor control cell line; shares compounds with NPR1 antag; HEK293 GloSensor cGMP, SNP-stimulated, luminescence; Potency, µM (highest dose often 57.6 µM), usual class: inhibitors; actives 69% (n = 1,400); calls by dose curve; also: nearly all actives have a fitted effect of over 70% in size
Of the large screens only hits and unclear results are named; the others gave an inactive call (follow-up assays come after a bar, where shown). Hits are enriched below; roughly 11% of the tested compounds scored in any of these assays. Unless noted, calls follow the shape of the dose curve; as a rule, active = well fitted curve in the direction sought with a large enough effect; inconclusive = small, poorly fitted or top-dose-only effect, or another doubt; inactive = no such curve, though single readings can be large; an effect the other way counts as inactive or inconclusive.

COC(=O)CNC(=O)c1cc(-c2ccccc2F)nc2c1cnn2C	3T3 cytotox inconclusive (no result: Luciferase inh, NPR1 antag)
COc1cccc(C(=O)N2CCc3onc(-c4cccc(F)c4)c3C2)c1OC	3T3 cytotox inconclusive, HEK cytotox 20µM, NPR1 antag 10µM | Npr1 antag conf 22µM | Npr2 selectivity 22µM | FLuc counter inactive | GloSensor cGMP 19µM
Cc1nn(CCC#N)c(C)c1[C@@H]1C=C[C@@H](NC(=O)NCc2ccccc2)C1	none
COCCN1CCCC2(CCN(c3nc(C)nc4sccc34)C2)C1=O (stereo not drawn)	3T3 cytotox inconclusive, NPR1 antag inconclusive | Npr1 antag conf 24µM | Npr2 selectivity inconclusive | FLuc counter inactive | GloSensor cGMP 24µM
CC1(COc2cccnc2)COc2ccc(C(=O)NCc3ccc(F)cc3)cc2N1 (stereo not drawn)	3T3 cytotox inconclusive, HEK cytotox 56µM, NPR1 antag 35µM | Npr1 antag conf 31µM | Npr2 selectivity 31µM | FLuc counter inactive | GloSensor cGMP 25µM
Cc1noc(C)c1[S+](=O)([O-])N1CCCC(C(=O)N2CCC(N3CCOCC3=O)CC2)C1 (stereo not drawn)	none (no result: Luciferase inh, NPR1 antag)
COc1ccc(OCC2(C)COc3ccc(C(=O)Nc4ccccc4)cc3N2)cc1 (stereo not drawn)	3T3 cytotox inconclusive, HEK cytotox inconclusive, NPR1 antag 25µM | Npr1 antag conf 35µM | Npr2 selectivity 35µM | FLuc counter inactive | GloSensor cGMP 35µM
CN(Cc1cnn(C)c1)c1ccc(-c2nc(COc3ccccc3)no2)cn1	none
CC1(NC(=O)C2CC2)CN(c2ccc(Oc3ccccc3)cc2)C1	HEK cytotox inconclusive, NPR1 antag 20µM | Npr1 antag conf 18µM | Npr2 selectivity 22µM | FLuc counter inactive | GloSensor cGMP 16µM
CN(C)c1ccc(CN2CCn3c(nn(-c4ccc([N+](=O)[O-])cc4)c3=O)C2)cc1	3T3 cytotox inconclusive, HEK cytotox 32µM, NPR1 antag 11µM | Npr1 antag conf 17µM | Npr2 selectivity 19µM | FLuc counter inactive | GloSensor cGMP 14µM
COc1ccc(-c2noc(CC3CCN(C(=O)c4cc(F)cc(F)c4)CC3)n2)cc1	3T3 cytotox inconclusive, HEK cytotox inconclusive, NPR1 antag 6.3µM | Npr1 antag conf 5.4µM | Npr2 selectivity 6.1µM | FLuc counter inactive | GloSensor cGMP 5.4µM
CCN(CC)C(=O)c1csc(N2CCN(c3cccc(Cl)c3)CC2)n1	3T3 cytotox inconclusive, HEK cytotox inconclusive, NPR1 antag 16µM | Npr1 antag conf 24µM | Npr2 selectivity 22µM | FLuc counter inactive | GloSensor cGMP 22µM
COc1cc(OC)cc(C(=O)N2CCC(Cc3nc(-c4ccc(F)cc4)no3)CC2)c1	3T3 cytotox inconclusive, HEK cytotox 32µM, NPR1 antag 13µM | Npr1 antag conf 15µM | Npr2 selectivity 22µM | FLuc counter inactive | GloSensor cGMP 15µM
COc1ccc(-n2nc3n(c2=O)CCN(Cc2cccn2C)C3)cc1	HEK cytotox inconclusive (no result: Luciferase inh, NPR1 antag) | Npr1 antag conf inconclusive | Npr2 selectivity inconclusive | FLuc counter inconclusive | GloSensor cGMP inconclusive
Cc1cccc(CNC(=O)c2csc(N3CCN(c4ccccc4)CC3)n2)c1	3T3 cytotox inconclusive, HEK cytotox 40µM, NPR1 antag 13µM | Npr1 antag conf 24µM | Npr2 selectivity 24µM | FLuc counter inactive | GloSensor cGMP 22µM
Cc1ccc(NC(=O)Cn2ccn3nc4c(c3c2=O)CCCC4)cc1Cl	none
Cc1ccccc1C(=O)N1CCC2(C1)C(=O)N(C)c1ccccc12 (stereo not drawn)	none

Assay outcomes deposited in PubChem BioAssay by National Center for Advancing Translational Sciences (NCATS).
